According to PubChem BioAssay (NCATS):
Records with an inconclusive call do not appear. The source made the active and inactive calls. Unless noted, calls come from the whole dose curve; as a rule, active = well fitted curve in the direction sought with a large enough effect; inconclusive = small, poorly fitted or top-dose-only effect, or another doubt; inactive = no such curve, though single readings can be large; an effect the other way counts as inactive or inconclusive.

Columns and labels:
[1] = qHTS Assay for Identification of Small Molecule Agonists for Thrombopoietin (TPO) Signaling Pathway (AID 917)
Outline: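 Murine Ba/F3 cells stably expressing human TPO receptor and a Glycoprotein IIb promoter–luciferase reporter were IL-3-starved overnight, then treated with compounds plus TPO (26 pM final, its EC50) for 24 hrs at 37 C; luminescence was read.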

[2] = target: Muscarinic acetylcholine receptor M1 (Rattus norvegicus) (UniProt P08482); assay: qHTS Assay for Antagonists of Acetylcholine Muscarinic M1 Receptor: Measurement of IP-One Response (AID 944); note: nearly all actives have a fitted effect of over 75% in size
Outline: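 Steps: plate transfected CHO-M1 cells overnight; add test compound, 10 min; add carbachol (200 nM, EC80) in stimulation buffer with LiCl; incubate 30 min; add labelled IP1 tracer and anti-IP1 antibody in lysis buffer; read HTRF after 10 min.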

[3] = target: Pyruvate kinase (Leishmania mexicana) (UniProt Q27686); assay: qHTS Validation Assay for Inhibitors of Leishmania Mexicana Pyruvate Kinase (AID 945)
Outline: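 Luminescent ATP detection (PKLight) after a 1 h room-temperature reaction of 0.2 nM LmPYK E451W mutant with 0.5 mM PEP and 0.1 mM ADP at pH 7.2. Activity is normalized to DMSO-only control wells.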

[4] = target: Pyruvate kinase PKM (Homo sapiens) (UniProt P14618); assay: qHTS Assay for Activators of Human Muscle Pyruvate Kinase (AID 954; active = well fitted curve in the direction sought with a large enough effect, not every such curve was filed as active)
Outline: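 Enzyme was run at intermediate activity so both inhibitors and activators could be detected. ATP formed from ADP and PEP by 0.1 nM human PKM2 during a 1 h room-temperature incubation was quantified by coupled luciferase luminescence.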

[5] = target: Alpha-galactosidase A (Homo sapiens) (UniProt P06280); assay: Counterscreen for Glucocerebrosidase Inhibitors: qHTS Assay for Human alpha-Galactosidase at pH 4.5 (AID 992)
Outline: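 Read-out is 4-methylumbelliferone fluorescence (365 nm excitation, 440 nm emission) after a pH 10 NaOH/glycine stop. Reactions held 2 nM enzyme and 80 uM substrate at pH 4.5 for 20 min at room temperature.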

Measured: Potency

Chain of Pyruvate kinase (Leishmania mexicana) (Q27686 2-499 E452W): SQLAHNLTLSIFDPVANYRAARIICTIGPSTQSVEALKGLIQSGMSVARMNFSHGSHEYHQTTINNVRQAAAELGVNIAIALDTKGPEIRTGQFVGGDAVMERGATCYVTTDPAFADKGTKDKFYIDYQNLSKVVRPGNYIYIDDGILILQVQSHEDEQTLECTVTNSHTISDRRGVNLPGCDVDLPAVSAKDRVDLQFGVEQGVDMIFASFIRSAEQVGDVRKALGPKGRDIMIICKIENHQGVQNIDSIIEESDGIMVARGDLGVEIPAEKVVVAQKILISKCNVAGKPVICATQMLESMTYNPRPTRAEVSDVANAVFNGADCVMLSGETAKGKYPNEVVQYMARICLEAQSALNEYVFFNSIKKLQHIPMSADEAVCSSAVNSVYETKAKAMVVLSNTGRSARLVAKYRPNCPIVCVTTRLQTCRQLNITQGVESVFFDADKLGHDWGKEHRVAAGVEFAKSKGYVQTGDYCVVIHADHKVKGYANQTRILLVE
Chain of Muscarinic acetylcholine receptor M1 (Rattus norvegicus) (P08482 whole entry, looked up): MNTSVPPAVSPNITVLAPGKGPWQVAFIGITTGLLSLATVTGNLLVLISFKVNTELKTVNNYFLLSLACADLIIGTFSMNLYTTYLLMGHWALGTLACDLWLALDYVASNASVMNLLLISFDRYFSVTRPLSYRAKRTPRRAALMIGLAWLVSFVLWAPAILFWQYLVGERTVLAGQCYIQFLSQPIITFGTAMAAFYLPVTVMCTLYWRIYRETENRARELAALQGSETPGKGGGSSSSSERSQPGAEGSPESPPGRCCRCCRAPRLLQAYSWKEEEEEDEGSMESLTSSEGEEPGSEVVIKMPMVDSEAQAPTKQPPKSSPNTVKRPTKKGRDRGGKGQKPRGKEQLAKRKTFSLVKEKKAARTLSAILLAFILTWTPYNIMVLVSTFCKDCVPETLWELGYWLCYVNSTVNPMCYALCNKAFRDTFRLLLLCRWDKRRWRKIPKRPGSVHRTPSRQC
Chain of Pyruvate kinase PKM (Homo sapiens) (P14618 whole entry, looked up): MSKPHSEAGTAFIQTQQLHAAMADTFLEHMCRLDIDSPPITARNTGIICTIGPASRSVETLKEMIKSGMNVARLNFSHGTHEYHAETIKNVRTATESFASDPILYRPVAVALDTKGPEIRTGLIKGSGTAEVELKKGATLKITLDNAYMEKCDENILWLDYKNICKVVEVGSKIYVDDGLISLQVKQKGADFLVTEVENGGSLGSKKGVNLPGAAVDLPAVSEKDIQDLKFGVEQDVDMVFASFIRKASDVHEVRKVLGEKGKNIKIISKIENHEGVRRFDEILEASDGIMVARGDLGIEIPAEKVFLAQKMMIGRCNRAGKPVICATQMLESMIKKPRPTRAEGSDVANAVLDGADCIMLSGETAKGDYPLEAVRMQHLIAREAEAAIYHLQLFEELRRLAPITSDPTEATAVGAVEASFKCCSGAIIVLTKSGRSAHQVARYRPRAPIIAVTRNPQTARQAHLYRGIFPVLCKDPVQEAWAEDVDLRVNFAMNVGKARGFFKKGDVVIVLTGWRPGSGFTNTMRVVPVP
Chain of Alpha-galactosidase A (Homo sapiens) (P06280 whole entry, looked up): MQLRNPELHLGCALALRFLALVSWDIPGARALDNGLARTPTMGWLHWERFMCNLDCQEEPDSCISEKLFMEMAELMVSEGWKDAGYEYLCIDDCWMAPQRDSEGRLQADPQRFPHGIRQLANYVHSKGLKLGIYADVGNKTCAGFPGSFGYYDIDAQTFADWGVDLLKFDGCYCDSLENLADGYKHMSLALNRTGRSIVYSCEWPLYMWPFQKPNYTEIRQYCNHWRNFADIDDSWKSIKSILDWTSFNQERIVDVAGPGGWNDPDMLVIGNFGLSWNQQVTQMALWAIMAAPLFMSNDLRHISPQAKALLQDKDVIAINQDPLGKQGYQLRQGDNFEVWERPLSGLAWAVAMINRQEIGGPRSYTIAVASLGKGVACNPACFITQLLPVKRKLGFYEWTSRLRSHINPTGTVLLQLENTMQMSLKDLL

CC[C@@H](CO)Nc1nc(NCc2ccccc2)c2ncn(C(C)C)c2n1
inactive: [1] | [2] | [3] | [4] | [5]
